About 7,900 targets were measured; listed, in parts, are those with a hit and a random draw of the rest. About 0.6% of all pairs of compound and target were hits. Values without a mark were called inactive.

What all share (test): log2 fold change, soluble protein after heating vs DMSO (PISA); higher = thermal stabilisation; K562 cells, 10 uM, 30 min; active = over 0.2 and 3.5 SD of the protein, either way, in both replicates (recomputed)
Compound in assay [1]: CC[C@@H]1C(=O)N(C)c2cnc(Nc3ccc(C(=O)NC4CCN(C)CC4)cc3OC)nc2N1C1CCCC1
The method in brief: (§1)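 Quantification of soluble protein used TMTpro 16plex LC-MS/MS, with channel sums equalised. Samples were the supernatant after 21,000xg for 90 min of pooled aliquots from K562 cells (2×10^6 cells/mL) treated with 10 μM compound for 30 min, heated for 3 min over 48°C-58°C, and extracted in PBS with 0.5% NP-40 at 4°C. Values, from duplicates, describe thermal stability against control samples on a log2 fold-change scale.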

Compound in a further assay: CC[C@@H]1C(=O)N(C)c2cnc(Nc3ccc(C(=O)N[C@H]4CC[C@H](N5CCN(CC6CC6)CC5)CC4)cc3OC)nc2N1C(C)C [volasertib]
The method, boiled down: as §1

Compound in assay [2]: CC[C@H](C)N1C=C(C2=C(C=C(C=C21)C3=CN=C(C=C3)N4CCNCC4)C(=O)NCC5=C(C=C(NC5=O)C)C)C
The method, boiled down: as §1

Compound in a further assay: CC[C@H](C)[C@@H](C(=O)N[C@@H]([C@@H](C)O)C(=O)N[C@@H](CC(C)C)C(=O)[C@]1(CO1)C)NC(=O)[C@H]([C@@H](C)CC)N(C)C(=O)C [epoxomicin]
The method, boiled down: as §1

Compound in assay [3]: CCn1c(C(=O)N(C2CC2)C2CC2)cc2c3c(ncn3C)c(Nc3cc(C)n(C)n3)nc21
The method, boiled down: as §1

Compound in assay [4]: CCn1cc(-c2ccnc3[nH]c(-c4cccc(CN(C)C)c4)cc23)c(-c2ccc(NC(=O)N(C)C)cc2)n1
The method in brief: as §1

Compound in assay [5]: CN(C)CC(=O)Nc1ccc2[nH]c(=O)c3ccccc3c2c1
The method in brief: as §1

Compound in the next assay: CN(CCOC1=CC=C(C=C1)C[C@H]2C(=O)NC(=O)S2)C3=CC=CC=N3 (racemic) [rosiglitazone]
The method in brief: as §1

Compound in assay [6]: CN1C2=C(C3=C1C(=O)N(N=C3)CC4=CC(=CC=C4)N)SC(=C2)S(=O)C
The method, boiled down:
as §1

Compound in assay [7]: CN1CCC(CNc2ccc3ncc(-c4cccc(OC(F)(F)F)c4)n3n2)CC1
The method, boiled down:
as §1

Compound in another assay: CN1CCN(CCOc2cc(OC3CCOCC3)c3c(Nc4c(Cl)ccc5c4OCO5)ncnc3c2)CC1 [saracatinib]
The method, boiled down: as §1

Compound in a further assay: CN1CCN(c2nc(C3=C(c4c[nH]c5ccccc45)C(=O)NC3=O)c3ccccc3n2)CC1 [sotrastaurin]
The method in brief: as §1

Compound in another assay: CN1CC[C@H](c2c(O)cc(O)c3c(=O)cc(-c4ccccc4Cl)oc23)[C@H](O)C1 [alvocidib]
The method in brief: as §1

Compound in another assay: CN1CCc2c(c3ccccc3n2Cc2ccc(C(=O)NO)cc2)C1 [Tubastatin A]
The method, boiled down: as §1

Compound in assay [8]: CNC(=O)C1=CC=CC=C1NC2=NC(=NC=C2Cl)NC3=C(C=C(C=C3)N4CCOCC4)OC
The method, boiled down: as §1

Compound in a further assay: CNC(=O)c1ccc(Nc2ncc(C(F)(F)F)c(NCc3nccnc3N(C)S(C)(=O)=O)n2)cc1 [defactinib]
The method in brief:
as §1

Compound in another assay: CNCc1ccc(-c2[nH]c3cc(F)cc4c3c2CCNC4=O)cc1 [rucaparib]
The method, boiled down:
as §1

Compound in assay [9]: CNc1nc(-c2ccc3c(N)n[nH]c3c2)cc(N2C[C@@H](C(=O)NC3CCCCC3)CC[C@H]2C)n1
The method in brief: as §1

Compound in the next assay: COC(=O)N[C@@H](C)CNc1nccc(-c2cn(C(C)C)nc2-c2cc(Cl)cc(NS(C)(=O)=O)c2F)n1 [encorafenib]
The method, boiled down:
as §1

Compound in assay [10]: COC(=O)[C@H](CCSC)NC(=O)C1=C(C=C(C=C1)NC[C@H](CS)N)C2=CC=CC=C2
The method, boiled down: as §1

UniProt O15228, sequence (O15228 whole entry, looked up): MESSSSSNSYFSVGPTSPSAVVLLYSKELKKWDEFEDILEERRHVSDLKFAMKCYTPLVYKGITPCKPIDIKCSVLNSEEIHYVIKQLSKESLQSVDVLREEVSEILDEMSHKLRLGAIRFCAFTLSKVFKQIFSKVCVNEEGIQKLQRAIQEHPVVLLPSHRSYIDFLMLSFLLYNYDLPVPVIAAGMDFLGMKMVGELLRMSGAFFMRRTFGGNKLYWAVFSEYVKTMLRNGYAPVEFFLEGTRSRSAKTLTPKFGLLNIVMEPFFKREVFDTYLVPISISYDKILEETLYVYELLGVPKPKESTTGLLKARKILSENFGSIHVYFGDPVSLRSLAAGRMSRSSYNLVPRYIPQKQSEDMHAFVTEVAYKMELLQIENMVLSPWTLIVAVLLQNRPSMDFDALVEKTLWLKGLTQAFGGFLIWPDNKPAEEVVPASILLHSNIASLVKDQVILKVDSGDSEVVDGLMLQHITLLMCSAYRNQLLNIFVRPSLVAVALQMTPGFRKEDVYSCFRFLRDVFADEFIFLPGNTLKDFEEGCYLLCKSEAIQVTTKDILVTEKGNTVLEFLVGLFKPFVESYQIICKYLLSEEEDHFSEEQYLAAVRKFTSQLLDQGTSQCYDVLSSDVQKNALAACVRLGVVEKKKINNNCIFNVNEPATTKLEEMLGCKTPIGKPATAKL
UniProt Q9BXW9, sequence (Q9BXW9 whole entry, looked up): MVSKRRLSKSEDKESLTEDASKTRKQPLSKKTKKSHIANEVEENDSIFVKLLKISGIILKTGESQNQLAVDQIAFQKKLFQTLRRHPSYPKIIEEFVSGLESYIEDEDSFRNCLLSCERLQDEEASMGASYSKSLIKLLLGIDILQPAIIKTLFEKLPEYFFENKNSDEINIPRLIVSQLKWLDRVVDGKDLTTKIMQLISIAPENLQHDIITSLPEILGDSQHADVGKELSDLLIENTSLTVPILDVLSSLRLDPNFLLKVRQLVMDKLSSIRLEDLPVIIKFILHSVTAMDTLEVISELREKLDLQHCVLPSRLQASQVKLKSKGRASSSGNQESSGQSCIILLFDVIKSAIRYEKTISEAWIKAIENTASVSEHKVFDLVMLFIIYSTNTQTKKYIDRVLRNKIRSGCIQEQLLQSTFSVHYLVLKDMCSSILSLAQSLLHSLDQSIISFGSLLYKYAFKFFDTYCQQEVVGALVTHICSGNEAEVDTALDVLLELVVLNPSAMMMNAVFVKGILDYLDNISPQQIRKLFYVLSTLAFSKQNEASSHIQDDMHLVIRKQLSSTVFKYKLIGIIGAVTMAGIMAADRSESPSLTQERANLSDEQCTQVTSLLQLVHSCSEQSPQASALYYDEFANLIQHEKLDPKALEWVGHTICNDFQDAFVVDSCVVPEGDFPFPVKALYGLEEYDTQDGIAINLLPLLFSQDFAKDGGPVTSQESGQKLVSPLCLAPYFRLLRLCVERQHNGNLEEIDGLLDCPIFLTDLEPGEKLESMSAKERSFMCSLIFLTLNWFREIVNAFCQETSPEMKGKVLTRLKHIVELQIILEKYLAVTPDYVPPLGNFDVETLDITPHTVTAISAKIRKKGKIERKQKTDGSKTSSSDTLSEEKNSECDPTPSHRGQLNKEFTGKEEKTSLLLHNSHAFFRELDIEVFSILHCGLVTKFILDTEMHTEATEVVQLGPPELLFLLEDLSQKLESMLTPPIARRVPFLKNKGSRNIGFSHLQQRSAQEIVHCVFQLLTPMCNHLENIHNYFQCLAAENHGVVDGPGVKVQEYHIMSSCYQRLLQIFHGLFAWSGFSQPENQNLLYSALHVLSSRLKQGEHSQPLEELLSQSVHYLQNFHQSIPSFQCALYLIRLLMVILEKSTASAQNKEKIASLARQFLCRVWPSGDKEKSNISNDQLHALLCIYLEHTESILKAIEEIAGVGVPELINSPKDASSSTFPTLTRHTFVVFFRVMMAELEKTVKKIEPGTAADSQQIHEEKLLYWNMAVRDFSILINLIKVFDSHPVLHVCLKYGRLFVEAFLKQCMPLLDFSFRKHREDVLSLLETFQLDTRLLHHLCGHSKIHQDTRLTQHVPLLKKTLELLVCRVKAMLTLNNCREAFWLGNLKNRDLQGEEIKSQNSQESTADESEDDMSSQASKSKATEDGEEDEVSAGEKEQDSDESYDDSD
UniProt P07910, sequence (P07910 whole entry, looked up): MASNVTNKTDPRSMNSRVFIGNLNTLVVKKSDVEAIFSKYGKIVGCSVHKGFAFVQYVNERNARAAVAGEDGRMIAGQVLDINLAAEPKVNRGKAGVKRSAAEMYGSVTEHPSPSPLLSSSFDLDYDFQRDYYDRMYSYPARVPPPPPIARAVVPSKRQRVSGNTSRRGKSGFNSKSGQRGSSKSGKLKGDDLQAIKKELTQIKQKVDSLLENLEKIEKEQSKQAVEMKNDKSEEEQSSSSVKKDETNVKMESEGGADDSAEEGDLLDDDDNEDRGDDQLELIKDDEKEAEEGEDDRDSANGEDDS
UniProt Q8NB37, sequence (Q8NB37 whole entry, looked up): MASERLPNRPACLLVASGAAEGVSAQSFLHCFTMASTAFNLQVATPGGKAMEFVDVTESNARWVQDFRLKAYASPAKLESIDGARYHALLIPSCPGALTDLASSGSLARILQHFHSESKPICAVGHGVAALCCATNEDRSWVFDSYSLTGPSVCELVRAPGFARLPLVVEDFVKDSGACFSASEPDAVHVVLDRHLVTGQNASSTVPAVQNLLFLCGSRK
UniProt P05114, sequence (P05114 whole entry, looked up): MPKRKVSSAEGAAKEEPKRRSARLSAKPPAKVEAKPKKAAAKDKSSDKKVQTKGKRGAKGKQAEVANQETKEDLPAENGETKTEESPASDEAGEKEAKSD

Consider FANCD2 isoform 1 (UniProt Q9BXW9), for which the log2 fold change was -0.229 in [1]; -0.251 with volasertib; 0.118 in assay [2]; -0.307 with epoxomicin; -0.04 in assay [3]; -0.055 in assay [4]. Further, the log2 fold change in [5] is 0.026; with rosiglitazone, 0.062; in [6], -0.009; in assay [7], -0.233; with saracatinib, -0.038; with sotrastaurin, 0.017. Further, the log2 fold change with alvocidib was -0.102; with Tubastatin A, -0.053; in assay [8], -0.126; with defactinib, -0.145; with rucaparib it was 0.051; in assay [9] it was 0.028. Besides, the log2 fold change was 0.009 with encorafenib and -0.029 in assay [10].
Take HNRNPC isoform 2 (UniProt P07910): the log2 fold change in assay [1] is 0.238; with volasertib, 0.276; in [2], 0.017; in the assay with epoxomicin, -0.423; in [3], -0.19; in [4], 0.147. For the same target, the log2 fold change is -0.151 in [5]; -0.129 with rosiglitazone; 0.467 in [6]; -0.067 in assay [7]; -0.067 with saracatinib; -0.035 with sotrastaurin. Moreover, the log2 fold change is 0.04 with alvocidib; 0.219 with Tubastatin A; 0.033 in assay [8]; 0.054 with defactinib; 0.392 in the assay with rucaparib; 0.115 in [9]. Further, the log2 fold change was 0.148 with encorafenib and 0.071 in assay [10].
With GATD1 (UniProt Q8NB37), the log2 fold change was -0.023 in assay [1]; -0.009 with volasertib; -0.032 in [2]; 0.078 with epoxomicin; 0.013 in assay [3]; -0.034 in assay [4]. Moreover, the log2 fold change was -0.02 in assay [5]; 0.013 with rosiglitazone; 0.011 in assay [6]; -0.049 in assay [7]; 0.077 with saracatinib; 0.057 in the assay with sotrastaurin. The log2 fold change in the assay with alvocidib was -0.084; with Tubastatin A it was 0.06; in assay [8], -0.079; with defactinib, 0.001; with rucaparib, -0.004; in assay [9], -0.022. The log2 fold change in the assay with encorafenib is 0; in assay [10] it was 0.011.
With GNPAT (UniProt O15228), the log2 fold change in [1] is -0.065; in the assay with volasertib, -0.149; in [2], -0.02; in the assay with epoxomicin, 0.04; in assay [3], 0.044; in [4] it was -0.066. The log2 fold change is -0.027 in assay [5]; 0.066 with rosiglitazone; -0.084 in assay [6]; -0.354 (active) in assay [7]; 0.01 in the assay with saracatinib; 0.077 with sotrastaurin. Further, the log2 fold change was -0.073 with alvocidib; -0.047 with Tubastatin A; 0.045 in [8]; -0.035 in the assay with defactinib; -0.06 with rucaparib; -0.041 in assay [9]. Moreover, the log2 fold change with encorafenib was 0.001; in assay [10], -0.027.
Regarding HMGN1 (UniProt P05114), the log2 fold change is 0.054 in [1]; 0.141 in the assay with volasertib; -0.044 in [2]; -0.008 in the assay with epoxomicin; 0.063 in assay [3]; 0.045 in assay [4]. Besides, the log2 fold change in assay [5] is -0.094; with rosiglitazone, -0.027; in assay [6], 0.039; in assay [7] it was 0.101; in the assay with saracatinib it was 0.024; in the assay with sotrastaurin, 0.068. Moreover, the log2 fold change in the assay with alvocidib is 0.149; in the assay with Tubastatin A, -0.087; in assay [8], 0.03; with defactinib, 0.09; in the assay with rucaparib, 0.043; in assay [9], -0.064. Further, the results for the log2 fold change (with encorafenib; in [10]) were -0.01 and 0.011, respectively.
Consider HIST2H3A (UniProt Q71DI3), for which the log2 fold change in assay [1] is -0.206; with volasertib, 0.111; in [2] it was -0.023; with epoxomicin, -0.003; in assay [3], -0.185; in assay [4], 0.315. Moreover, the log2 fold change in [5] is -0.124; with rosiglitazone, 0.011; in assay [6] it was 0.56; in [7], 0.09; with saracatinib it was -0.196; in the assay with sotrastaurin, 0.063. Further, the log2 fold change with alvocidib is 0.165; with Tubastatin A, 0.17; in assay [8], -0.166; in the assay with defactinib, 0.339; with rucaparib, 0.306; in assay [9] it was 0.185. Besides, the values for the log2 fold change (with encorafenib; in assay [10]) were -0.063 and 0.093, respectively.
Regarding HECTD1 (UniProt Q9ULT8), the log2 fold change in [1] is 0.107; with volasertib, -0.221; in assay [2] it was 0.063; in the assay with epoxomicin it was 0.012; in [3], -0.041; in [4], 0. Further, the log2 fold change in assay [5] is 0.016; with rosiglitazone, 0.056; in assay [6], 0.17; in assay [7], -0.054; with saracatinib, -0.184; with sotrastaurin, -0.066. Moreover, the log2 fold change in the assay with alvocidib is 0.111; in the assay with Tubastatin A, 0.071; in [8] it was 0.033; in the assay with defactinib, -0.026; in the assay with rucaparib it was 0.056; in assay [9] it was -0.001. Moreover, the log2 fold change with encorafenib was -0.154; in [10] it was -0.018.

For the origin of these results see the supplement of paper PMC10849652.
